Here are results for 29 compounds from PubChem BioAssay (Tox21).

Several values for one entry are separate records, joined by “and”; a condition that tells them apart may be missing. Equal values may be shown once. Inconclusive results are not listed. The source holds several records for some structures; these can differ, active in one and inactive in another. Activity calls are given as the source filed them. Unless noted, the call rests on the fitted dose curve.

The nature of assay [1]: qHTS assay to identify small molecule antagonists of the vitamin D receptor (VDR) signaling pathway - cell viability counter screen (AID 743225; active means well fitted curve in the direction sought with a large enough effect in the repeat runs; an effect the other way counts as inactive or inconclusive; further: nearly all actives have a fitted effect of over 50% in size; further: potency means the concentration at half of the fitted maximal effect; on viability change, negative = cytotoxic: on the % scale 0 is the no-effect control and ±100 the full control effect). The essentials: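 VDR-bla HEK 293T cells, 4 h pre-incubation at 37C, then compound plus 1-alpha,25-dihydroxyvitamin D3 (3 nM final) for 16 h. After the beta-lactamase FRET read, CellTiter-Glo was added to the same wells; luminescence after 30 min at room temperature.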

The nature of assay [2]: qHTS assay to identify small molecule agonists of the NFkB signaling pathway (AID 1159509; active means well fitted curve in the direction sought with a large enough effect in the signal ratio in the repeat runs, not every such curve was filed as active; the % refers to the signal ratio; further: series mostly up to about 61 µM; on the % scale 0 is the no-effect control and ±100 the full control effect). In outline: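 NFkB-bla ME-180 cells carry a beta-lactamase reporter under an NF-kB response element. They were plated overnight, then exposed to compounds for 5 h at 37 C. Read-out is LiveBLAzer FRET after 1.5 hr at room temperature (405 nm excitation; 460/530 nm emission).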
A short description of assay [3]: qHTS assay to identify small molecule agonists of the NFkB signaling pathway - cell viability counter screen (AID 1159515). Further: nearly all actives have a fitted effect of over 55% in size. Further: potency means the concentration at half of the fitted maximal effect. The essentials:
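NFkB-bla ME-180 cells, 2,000/well, plated overnight at 37 C; compound added for 5 hr at 37 C. Viability read in the same wells as the bla reporter, by CellTiter-Glo luminescence after 30 min at room temperature.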

The nature of assay [4]: qHTS assay to identify small molecule agonists of the endoplasmic reticulum stress response signaling pathway (AID 1159516; active means well fitted activation curve with a large enough effect in the signal ratio in the repeat runs, not every such curve was filed as active; the % refers to the signal ratio; further: on the % scale 0 is the no-effect control and ±100 the full control effect). The essentials:
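CellSensor ESRE-bla HeLa cells, 1,500 per well, plated overnight, then exposed to compounds for 5 hr at 37 C. Beta-lactamase reporter read with LiveBLAzer B/G FRET substrate after 2 hr at room temperature, 405 nm excitation, 460 and 530 nm emission.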

A short description of assay [5]: qHTS assay to identify small molecule agonists of the endoplasmic reticulum stress response signaling pathway - cell viability counter screen (AID 1159517). Further: series mostly up to about 61 µM; on the % scale 0 is the no-effect control and ±100 the full control effect; nearly all actives have a fitted effect of over 50% in size. In outline: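 HeLa cells carrying an ESRE-driven beta-lactamase reporter receive compound for 5 hr at 37 C. Cell viability is then gauged with CellTiter-Glo by luminescence, 30 min at room temperature.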
Assay [6] in a line: qHTS assay to identify small molecule antagonists of the retinoid-related orphan receptor gamma (ROR-gamma) signaling pathway - cell viability counter screen (AID 1159520; active means well fitted curve in the direction sought with a large enough effect in the repeat runs; an effect the other way counts as inactive or inconclusive; further: nearly all actives have a fitted effect of over 50% in size; further: potency means the concentration at half of the fitted maximal effect). The essentials: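 Cytotoxicity was read from cellular ATP (CellTiter-Glo luminescence) after 16 hr at 37 C with 1 uM doxycycline induction. The inducer was added 2 hr after compound transfer to Tet-on ROR gamma CHO cells.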

The target in assay [7] is Nuclear receptor ROR-gamma (Homo sapiens) (UniProt P51449). As to the kind of experiment: qHTS assay to identify small molecule antagonists of the retinoid-related orphan receptor gamma (ROR-gamma) signaling pathway (AID 1159521; active means well fitted curve in the direction sought with a large enough effect in the repeat runs; an effect the other way counts as inactive or inconclusive; further: nearly all actives have a fitted effect of over 50% in size; further: potency means the concentration at half of the fitted maximal effect). In outline: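 Tet-on RORγ CHO cells carrying a ROR response element–luciferase reporter were pretreated with compounds for 2 h, then induced with 1 uM (final) doxycycline hyclate for 16 h at 37 C. Antagonism was read as decreased ONE-Glo luminescence.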

Assay [8] in a line: qHTS assay to identify small molecule agonists of the AP-1 signaling pathway (AID 1159526). Further: on the % scale 0 is the no-effect control and ±100 the full control effect.
The target in assay [9] is Retinoic acid receptor RXR-alpha (Homo sapiens) (UniProt P19793). As to the kind of experiment: qHTS assay to identify small molecule agonists of the RXR signaling pathway (AID 1159527). Further: nearly all actives have a fitted effect of over 35% in size. Further: potency means the concentration at half of the fitted maximal effect. The essentials:
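GeneBLAzer RXR-alpha-UAS-bla HEK 293T cells in medium with 2% charcoal-stripped FBS, pre-incubated 5 hr at 37 C, then exposed to compounds 16 hr. Beta-lactamase reporter read by FRET substrate, 2 hr room temperature, 460/530 nm emission.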

Assay [10] in a line: qHTS assay to identify small molecule agonists of the AP-1 signaling pathway - cell viability counter screen (AID 1159525). Further: nearly all actives have a fitted effect of over 55% in size. The essentials: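 Luminescent ATP readout (Cell Titer Glo, 30 min RT), normalised to DMSO and tetra n-octyl ammonium bromide controls. Cells were ME-180 AP-1-bla in 0.5% dialyzed FBS Opti-MEM, with a 5 h, 37 °C compound exposure.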

Chain of Retinoic acid receptor RXR-alpha (Homo sapiens) (P19793 whole entry, looked up): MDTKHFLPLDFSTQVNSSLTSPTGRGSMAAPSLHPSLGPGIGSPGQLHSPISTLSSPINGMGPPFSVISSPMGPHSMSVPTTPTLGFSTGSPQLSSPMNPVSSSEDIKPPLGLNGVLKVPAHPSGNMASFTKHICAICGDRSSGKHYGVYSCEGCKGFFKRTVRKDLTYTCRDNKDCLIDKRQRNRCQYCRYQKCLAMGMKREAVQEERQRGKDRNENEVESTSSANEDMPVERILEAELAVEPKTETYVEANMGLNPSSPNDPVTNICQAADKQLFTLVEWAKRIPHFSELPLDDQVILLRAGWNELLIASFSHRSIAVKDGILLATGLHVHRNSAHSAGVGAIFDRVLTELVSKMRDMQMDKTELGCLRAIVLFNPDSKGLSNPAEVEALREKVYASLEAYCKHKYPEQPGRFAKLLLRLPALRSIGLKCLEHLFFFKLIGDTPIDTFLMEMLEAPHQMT

On to `CN(C)CCC=C1c2ccccc2CCc2ccccc21`, for which the Potency in [1] is 21.9 µM (active) and 49 µM (active) and inactive; in assay [7], 30.6 µM (active) and inactive. Moreover, the compound was called inactive in assay [2]. Moreover, the Potency result in assay [3], in assay [4], in [5] and in [6] was “inactive” each time.

As for `C=C(C)C(=O)OCCOC(=O)C(=C)C`, the Potency result in assay [1], in assay [3], in assay [4], in [5], in [6] and in assay [7] was “inactive” each time. The Potency entry in [9] is “inactive”. Further, the call in [2] and in [8] was inactive.

For `Cn1cnc([N+](=O)[O-])c1Sc1ncnc2nc[nH]c12`, the Potency entry in assay [1], in assay [3], in assay [4], in [5], in assay [6] and in [9] was “inactive” each time. Moreover, the result in assay [2] and in assay [8] was inactive. Moreover, the Potency in assay [7] was 30.5 µM (active) and inactive.

With `CCC(C)(O)CCCC(C)C` (stereo not given), the Potency entry in [1], in [3], in assay [4], in assay [5], in assay [6] and in assay [9] was “inactive” each time. Moreover, the call in assay [2] and in assay [8] was inactive.

In the case of `C[C@]12CCC(=O)C=C1CC[C@@H]1[C@@H]2C(=O)C[C@@]2(C)[C@H]1CC[C@]2(O)C(=O)CO`, the Potency result in assay [1], in assay [3], in assay [4], in [6], in assay [7] and in [10] was “inactive” throughout. Further, the Potency result in assay [9] is “inactive”. For the same compound, the result in assay [2] and in [8] was inactive.

For `O=S(=O)(O)c1ccc(O)cc1`, the Potency result in assay [1], in assay [3], in [4], in [6], in assay [7] and in assay [10] was “inactive” in each case. In addition, the Potency result in assay [9] was “inactive”. In addition, the compound was classed as inactive in assay [2] and in [8].

With `CNCCCC12CCC(c3ccccc31)c1ccccc12`, the Potency in assay [1] was 15.5 µM (active); in assay [6], 61.1 µM (active) and inactive; in [7], 34.4 µM (active) and inactive. Further, the outcome in assay [2] was inactive. The Potency entry in assay [3], in [4] and in [10] was “inactive” in each case.

As to `c1cc(N(CC2CO2)CC2CO2)ccc1OCC1CO1` (stereo not given), the Potency entry in assay [1], in assay [3], in [4], in assay [6] and in assay [10] was “inactive” in each case. Besides, the compound was classed as inactive in assay [2] and in assay [8]. For the same compound, the Potency in assay [7] is 54.5 µM (active) and 61.1 µM (active).

For the compound `CCCCOCCOCCOCCO`, the Potency result in assay [1], in assay [3], in assay [4], in [6], in [7] and in assay [9] was “inactive” throughout. Moreover, the compound was classed as inactive in assay [2] and in assay [8].

For `c1ccc2cc(Nc3ccc(Nc4ccc5ccccc5c4)cc3)ccc2c1`, the Potency entry in assay [1], in [3], in assay [5], in assay [6], in assay [7] and in assay [9] was “inactive” throughout. In addition, the compound was classed as inactive in assay [2] and in assay [8].

Take `O=C(c1ccc(OCCN2CCCCC2)cc1)c1c(-c2ccc(O)cc2)sc2cc(O)ccc12`: the Potency in assay [1] was 17.4 µM (active); in assay [3] it was 55 µM (active) and 54.9 µM (active) and inactive; in assay [6] it was 61.2 µM (active) and inactive; in assay [7], 13.7 µM (active) and 19.3 µM (active). Besides, the result in assay [2] and in assay [8] was inactive. Moreover, the Potency entry in [4] is “inactive”.

In the case of `Nc1ccc(Nc2ccccc2)cc1`, the Potency result in assay [1], in assay [3], in assay [4] and in assay [6] was “inactive” in each case. Moreover, the call in assay [2] was inactive. Further, the Potency entry in [7] was “inactive and 27.3 µM (active)”.

With `C=C(C)C1CC=C(C)CC1` (stereo not given), the Potency entry in assay [1], in [3], in assay [4], in [5], in assay [6] and in assay [9] was “inactive” throughout. In addition, the compound was classed as inactive in assay [8].

For `CCC(C)c1ccccc1O` (stereo not given), the Potency entry in assay [1], in [3], in assay [4], in assay [6], in [7] and in [9] was “inactive” throughout. The compound was called inactive in assay [2] and in [8].

As for `S=C(NC1CCCCC1)NC1CCCCC1`, the Potency result in assay [1], in assay [3], in assay [5], in assay [6] and in assay [10] was “inactive” in each case. Also, the compound was called inactive in [2]. Moreover, the Potency in assay [7] was 48.6 µM (active).

With `CC(=O)O[C@]1(C(C)=O)CC[C@H]2[C@@H]3C=C(Cl)C4=CC(=O)[C@@H]5C[C@@H]5[C@]4(C)[C@H]3CC[C@@]21C`, the Potency result in [1], in assay [3], in assay [4], in assay [6] and in assay [10] was “inactive” each time. The outcome in [2] and in assay [8] was inactive.

Regarding `CCOC(=O)C(C#N)=C(c1ccccc1)c1ccccc1`, the Potency entry in assay [1], in assay [3], in assay [4] and in assay [6] was “inactive” in each case. In addition, the outcome in assay [2] and in assay [8] was inactive.

As for `Nc1ccccc1N`, the Potency result in assay [1], in [3], in assay [5], in [6] and in [7] was “inactive” each time. The compound was called inactive in [2] and in [8].

`O=C=Nc1ccc(Cc2ccc(N=C=O)cc2)cc1`: the Potency entry in assay [1], in [3], in [6], in [7], in assay [10] and in [9] was “inactive” in each case. The compound was called inactive in assay [2] and in assay [8].

As for `O=C(O)c1ccccc1Nc1cccc(C(F)(F)F)c1`, the Potency entry in assay [1], in assay [3], in [4], in assay [6] and in assay [7] was “inactive” in each case. Moreover, the compound was classed as inactive in assay [2] and in [8].

Consider `Cc1cccc(C(=O)O)c1`, for which the Potency entry in assay [1], in [3], in assay [4], in [6], in assay [7] and in [10] was “inactive” throughout. Also, the compound was called inactive in [2] and in assay [8]. Besides, the Potency in assay [9] is 27.5 µM (active).

As for `CC(C)=CCC/C(C)=C\CO`, the Potency result in [1], in assay [3], in [4], in [5], in [6] and in assay [7] was “inactive” throughout. In [9], the Potency entry was “inactive”. Also, in [8], the call was inactive.

`O=CCCCC=O`: the Potency entry in assay [1], in [3], in [10] and in assay [9] was “inactive” throughout. Also, the compound was called inactive in assay [2] and in [8]. The Potency was 61.1 µM (active) in assay [6]; 29.6 µM (active) and inactive in [7].

Turning to `CC(C)OB(OC(C)C)OC(C)C`, the Potency entry in assay [1], in [3], in assay [4], in assay [6], in assay [7] and in [9] was “inactive” each time. Besides, the result in [2] and in assay [8] was inactive.

`O=C(Nc1ccc([N+](=O)[O-])cc1Cl)c1cc(Cl)ccc1O`: in assay [2], the compound was called inactive. Also, the Potency entry in assay [3] and in assay [7] was “inactive” in each case. In assay [6], the Potency was 1.54 µM (active) and 920 nM (active). The viability change, negative = cytotoxic in assay [10] was 2.04% [at 15.8 µM] (inactive). Besides, in [8], the activation was 4.2% [at 15.8 µM] (inactive).

As for `c1ccc2sc(SSN3CCOCC3)nc2c1`, the Potency entry in assay [1], in assay [3], in assay [5] and in [10] was “inactive” throughout. Further, the compound was called inactive in assay [2]. Also, the Potency is 27.3 µM (active) in [6]; 19.3 µM (active) and 54.5 µM (active) in assay [7].

Turning to `CN(C)C(=N)N=C(N)N`, the Potency entry in assay [1], in [3], in [4] and in [6] was “inactive” in each case. Besides, the compound was classed as inactive in assay [2] and in assay [8].

Regarding `Cc1ccc(C(=O)c2cc(O)c(O)c([N+](=O)[O-])c2)cc1`, the Potency result in assay [1], in assay [3], in [4], in [6] and in assay [10] was “inactive” in each case. Besides, the outcome in [2] and in assay [8] was inactive. The Potency in [7] is 27.3 µM (active) and 26.6 µM (active).

Regarding `COc1ccc(C(=O)CC(=O)c2ccc(C(C)(C)C)cc2)cc1`, the Potency entry in assay [1], in assay [3], in assay [4], in [6], in [10] and in assay [9] was “inactive” each time. Also, the compound was classed as inactive in assay [2] and in assay [8].
